The values below come from ChEMBL document CHEMBL4513146, “CO-ADD screening of Karazin Kharkiv National University (Ukraine) compounds”.

Test [1] deals with Klebsiella pneumoniae. As to conditions: Concentration 32 ug.mL-1;; ASSAY_TEST Inhibition of Bacterial Growth; detection method Absorption (OD600); MEDIA CAMHB; plate type 384well; NBS; CORNING #3640; time 18 hr.
Test [2] deals with Candida albicans. As to conditions: Concentration 32 ug.mL-1; ASSAY_TEST Inhibition of Fungal Growth; detection method Absorption (OD530).
Test [3] relates to Cryptococcus neoformans. As to conditions: Concentration 32 ug.mL-1; ASSAY_TEST Inhibition of Fungal Growth; detection method Resazurin; Absorption (OD600-OD570); plate type 384well; NBS; CORNING #3640.

Molecules are shown by their SMILES. Entries with a potency or affinity are not part of this list.

Broadly, the Inhibition is the drop in the measured response relative to a control, in per cent.

For `N#CCn1nc2n(Cc3ccccc3)c(=O)c3ccc(C(=O)NC4CCCCC4)cc3n2c1=O`, the figures for the Inhibition in test [1], in test [2] and in test [3] were 4.19%, 1.65% and -13.83%, respectively.
`Cc1ccc(-c2nc(CSc3nc4ccccc4n4c(C(C)C)nnc34)c(C)o2)cc1`: the Inhibition in test [1] is 3.51%; in test [2], 2.71%; in test [3], -13.81%.
Turning to `CCc1nnc2c(SCC(=O)Nc3c(C)cc(C)cc3C)nc3ccccc3n12`, the Inhibition in test [1] is reported as 8.2%; in test [2], 1.5%; in test [3], -17.04%.
For `Cc1c(Cl)cccc1-n1ccn2c(=S)[nH]nc2c1=O` the same measures were 8.12%, 2.5% and -13.36%.
As for `COc1ccc(NC(=O)Cn2c(=O)c3nnc(C(C)C)n3c3ccccc32)cc1Cl`, the Inhibition in test [1] is on record as 7.18%; in test [2], 3.46%; in test [3], -13.11%.
The like results for `CCCN(C)c1nccn2c(=O)n(CC(=O)Nc3ccc(C#N)cc3)nc12` were, in that order, 16.62%, 0.92% and -9.74%.
For `CC1CCCN(c2nccn3c(=O)n(CC(=O)Nc4ccc5c(c4)OCO5)nc23)C1` (stereo not drawn) the same measures were 1.66%, -0.45% and -11.4%.
In the case of `CC(C)c1nnc2c(SCC(=O)Nc3cccc(Cl)c3)nc3ccccc3n12`, the values for the Inhibition in test [1], in test [2] and in test [3] were 10.95%, 2.12% and -14.08%, respectively.
With `COc1ccc(-c2cc3c4nnc(CCC(=O)NCc5ccc(OC)cc5OC)n4ccn3n2)cc1`, the Inhibition is 15.27% in test [1], 2.37% in test [2] and -17.34% in test [3].
For `CCCN(C)c1nccn2c(=O)n(CC(=O)Nc3ccc(OC)c(Cl)c3)nc12` the same measures were 9.65%, 7.19% and -3.69%.
On to `CC(C)c1ccc(NC(=O)Cn2nc3c(N4CCCCC4)nccn3c2=O)cc1`, for which the Inhibition is 10.38% in test [1], 4.27% in test [2] and -12.25% in test [3].
The like results for `COc1cccc(Oc2nccn3c(=O)n(CC(=O)Nc4ccc5c(c4)OCCO5)nc23)c1` were, in that order, 1.41%, 7.65% and -9.22%.
The like results for `Cc1ccc(C)c(NC(=O)Cn2nc3c4cc(-c5ccc(C)c(C)c5)nn4ccn3c2=O)c1` were, in that order, 5.73%, -1.76% and -22.88%.
With `O=C(CSc1nnc2c(=O)n(-c3ccc(Br)cc3)ccn12)c1ccc(F)cc1`, the Inhibition was 7.31% in test [1], 5.26% in test [2] and -8.48% in test [3].
Consider `COc1cccc(NC(=O)Cn2nc3c(Oc4ccccc4)nccn3c2=O)c1`, for which the Inhibition is listed as -9.5% in test [1], 1.78% in test [2] and -2.51% in test [3].
Consider `CCOc1ccc(-n2ccn3c(SCC(=O)Nc4cccc(Cl)c4)nnc3c2=O)cc1`, for which the results for the Inhibition in test [1], in test [2] and in test [3] were 10.12%, 2.64% and -5.2%, respectively.
With `CN(C(=O)Cn1nc2nc(Nc3ccc(F)cc3)ccn2c1=O)c1ccccc1`, the Inhibition in test [1] was 8.25%; in test [2], 3.9%; in test [3] it was -4.67%.
The like results for `CCCCN(C)c1ccc2nnc(CCc3nc(-c4cc(OC)cc(OC)c4)no3)n2n1` were, in that order, 6.4%, 9.61% and -5.17%.
For the compound `O=C(CSc1nnc2c(=O)n(-c3ccccc3)ccn12)Nc1ccc(F)cc1`, the values for the Inhibition in test [1], in test [2] and in test [3] were 3.51%, 4.29% and -7.32%, respectively.
The like results for `COc1cc(NC(=O)C(C)Sc2nnc3c(=O)n(-c4ccccc4OC)ccn23)cc(OC)c1` (stereo not drawn) were, in that order, 11.13%, 1.4% and -7.6%.
In the case of `CCc1nnc2c(S(=O)(=O)N(Cc3ccccc3C)c3ccc(C(C)C)cc3)cccn12`, the Inhibition is 3.73% in test [1], 21.84% in test [2] and -8.38% in test [3].
The like results for `Cc1ccc(NC(=O)Cn2nc3c4cc(-c5ccc(C)c(C)c5)nn4ccn3c2=O)cc1` were, in that order, 12.57%, 8.44% and -14.13%.
For `COc1cccc(Sc2nc3ccccc3n3c(=O)n(CC(=O)Nc4ccc(Cl)cc4)nc23)c1` the same measures were 2.35%, 36.59% and -25.56%.
The like results for `CCCNC(=O)CSc1nnc2c(=O)n(-c3ccc(F)cc3)ccn12` were, in that order, 12.9%, 2.11% and -15.58%.
With `CC(C)c1nnc2c(=O)n(CC(=O)Nc3ccc(F)cc3F)c3ccccc3n12`, the Inhibition in test [1] is on record as 15.02%; in test [2], 0.81%; in test [3], -23.4%.
The like results for `Cc1cccc(Sc2nccn3c(=O)n(CC(=O)N4CCN(c5ccc(F)cc5)CC4)nc23)c1` were, in that order, -8.7%, 3.19% and -30.97%.
On to `COc1ccc(NC(=O)Cn2c(=O)c3nnc(C(C)C)n3c3ccccc32)cc1`, for which the values for the Inhibition in test [1], in test [2] and in test [3] were 10.47%, 4.15% and -13.18%, respectively.
The like results for `Cc1nnc2c(S(=O)(=O)N(Cc3ccccc3F)c3ccc(C(C)C)cc3)cccn12` were, in that order, 0.43%, 0.44% and -4.75%.
The like results for `Cc1ccc(Nc2cc(C)n3c(=O)n(Cc4cc(=O)n5ccccc5n4)nc3n2)cc1F` were, in that order, 9.15%, -0.76% and -5.54%.
Take `CCCCOc1ccc(-c2cc3c4nnc(SCC(=O)NCc5ccc(OC)cc5)n4ccn3n2)cc1`: the Inhibition was 6.37% in test [1], 17.75% in test [2] and -16.44% in test [3].
As to `COc1ccc(NC(=O)Cn2nc3c(Oc4cccc(F)c4)nccn3c2=O)cc1`, the Inhibition in test [1] was -11.98%; in test [2], 4.65%; in test [3], -6.95%.
